Some test systems named below: SK-MEL-2 melanoma; EKVX NSCLC; SN12C renal; UO-31 renal; TK-10 renal; ACHN renal; CAKI-1 renal; A498 renal; CCRF-CEM leukemia; MOLT-4 leukemia; RPMI-8226 leukemia; OVCAR-8 ovarian; OVCAR-5 ovarian; OVCAR-4 ovarian; SK-OV-3 ovarian; IGROV1 ovarian; OVCAR-3 ovarian; HS 578T breast; NCI/ADR-RES ovarian.
Assay in all cases: NCI-60 one-dose screen, 48 h (100 = growth as untreated, 0 = no growth, -100 = all killed)
What all share (conditions): 10 µM unless noted

About 83,000 compounds went through this panel and 20% of them were active in at least one assay; those are over-represented in the sample as a whole.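 A percent growth of 40 corresponds to 60% growth inhibition; 0 means no net growth; -100 means all cells died. Active threshold: below 10.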 A number with no mark means an inactive call. Activity calls are given as the source filed them.

Our source for the growth values is PubChem BioAssay (NCI).

For `CNCCCC12CCC(c3ccccc31)c1ccccc12`, the growth is 100% in the assay on SK-MEL-2 melanoma; 87.9% in the assay on EKVX NSCLC; 73.4% with SN12C renal; 58% in the assay with UO-31 renal; 80.2% with TK-10 renal; 80.6% with ACHN renal. In addition, the growth is 83.4% with CAKI-1 renal; 93.7% in the assay with A498 renal; 84.7% in the assay on CCRF-CEM leukemia; 89.6% with MOLT-4 leukemia; 91% in the assay on RPMI-8226 leukemia; 99.7% in the assay on OVCAR-8 ovarian. For the same molecule, the growth is 90.2% in the assay on OVCAR-5 ovarian; 86.8% with OVCAR-4 ovarian; 85.2% in the assay with SK-OV-3 ovarian; 82.7% in the assay with IGROV1 ovarian; 107% with OVCAR-3 ovarian; 87.3% with HS 578T breast. The growth in the assay with NCI/ADR-RES ovarian was 89.5%.
As to `COC(=O)c1ccc2[nH]c(O)c(C(=Nc3ccc(N(C)C(=O)CN4CCN(C)CC4)cc3)c3ccccc3)c2c1`, the growth is -4.99% (active) in the assay on SK-MEL-2 melanoma; 54% in the assay on EKVX NSCLC; 17.6% in the assay on SN12C renal; 16% in the assay with UO-31 renal; 51.6% in the assay with TK-10 renal; 7.31% (active) in the assay with ACHN renal. Also, the growth was 4.65% (active) in the assay on CAKI-1 renal; -35.9% (active) in the assay with A498 renal; 10.7% in the assay with CCRF-CEM leukemia; 12.1% with MOLT-4 leukemia; -6.02% (active) in the assay on RPMI-8226 leukemia; 26% in the assay with OVCAR-8 ovarian. Further, the growth with OVCAR-5 ovarian is 57.2%; in the assay on OVCAR-4 ovarian it was 34.2%; in the assay on SK-OV-3 ovarian it was 5.32% (active); in the assay on IGROV1 ovarian, 10.2%; in the assay with OVCAR-3 ovarian, 50.5%; with HS 578T breast, -18.2% (active). Also, the growth in the assay on NCI/ADR-RES ovarian was 83.8%.
Consider `COc1cccc2nc3n(c12)C(c1c(F)cccc1F)SC3` (stereo unspecified), for which the growth in the assay on SK-MEL-2 melanoma was 86.2%; with EKVX NSCLC it was 101%; in the assay on SN12C renal, 100%; in the assay with UO-31 renal, 77.6%; in the assay on TK-10 renal, 115%; with ACHN renal it was 92.7%. Further, the growth with CAKI-1 renal was 106%; with A498 renal, 103%; in the assay on CCRF-CEM leukemia, 89.5%; in the assay on MOLT-4 leukemia it was 87%; in the assay with RPMI-8226 leukemia, 70.4%; in the assay with OVCAR-8 ovarian, 103%. The growth in the assay on OVCAR-5 ovarian is 80.8%; with OVCAR-4 ovarian it was 97.4%; in the assay on SK-OV-3 ovarian, 101%; with IGROV1 ovarian it was 7.38% (active); in the assay with OVCAR-3 ovarian, 132%; with HS 578T breast, 92.7%. In addition, in the assay with NCI/ADR-RES ovarian, the growth was 95.7%.
For `OC(COc1ccccc1Cl)CN1CCN(c2cccc(Cl)c2)CC1` (stereo unspecified), the growth was 106% in the assay with SK-MEL-2 melanoma; 119% with EKVX NSCLC; 104% with SN12C renal; 83.1% with UO-31 renal; 107% in the assay with TK-10 renal; 101% with ACHN renal. Moreover, the growth in the assay on CAKI-1 renal is 99.1%; in the assay on A498 renal, 108%; with CCRF-CEM leukemia, 113%; in the assay with MOLT-4 leukemia, 107%; in the assay on RPMI-8226 leukemia, 115%; in the assay on OVCAR-8 ovarian, 91.9%. Also, the growth was 97.8% with OVCAR-5 ovarian; 110% with OVCAR-4 ovarian; 109% in the assay on SK-OV-3 ovarian; 122% with IGROV1 ovarian; 113% with OVCAR-3 ovarian; 112% in the assay on HS 578T breast. Besides, the growth in the assay on NCI/ADR-RES ovarian was 113%.
As to `O=C(CCCCCCSc1nc(-c2ccccc2)cc(-c2ccccc2)n1)NO`, the growth is 74% in the assay with SK-MEL-2 melanoma; 57.1% in the assay on EKVX NSCLC; 70.1% in the assay on SN12C renal; 22.3% in the assay with UO-31 renal; 27.2% with TK-10 renal; 23% in the assay with ACHN renal. In addition, the growth was 13.7% in the assay on CAKI-1 renal; 50% with A498 renal; 2.47% (active) with CCRF-CEM leukemia; 5.23% (active) in the assay on MOLT-4 leukemia; 7.64% (active) in the assay on RPMI-8226 leukemia; 27.6% in the assay with OVCAR-8 ovarian. For the same molecule, the growth was 38.9% in the assay on OVCAR-5 ovarian; 59.1% with OVCAR-4 ovarian; 47.8% in the assay with SK-OV-3 ovarian; 36.9% in the assay with IGROV1 ovarian; 40% in the assay with OVCAR-3 ovarian; 43.1% in the assay on HS 578T breast. For the same molecule, the growth in the assay with NCI/ADR-RES ovarian is 0.776% (active).
On to `COc1ccc2c(c1)/C(=C/c1sc(=S)n(Cc3ccco3)c1O)C=N2`, for which the growth in the assay with SK-MEL-2 melanoma was 27%; in the assay with EKVX NSCLC it was 60.2%; in the assay on SN12C renal it was 32.7%; in the assay on UO-31 renal it was 58.6%; in the assay on TK-10 renal, 77.6%; in the assay with ACHN renal, 40.6%. Moreover, the growth was 39.3% with CAKI-1 renal; -9.18% (active) in the assay on A498 renal; 18.3% in the assay with CCRF-CEM leukemia; 29.2% with MOLT-4 leukemia; 18.5% with RPMI-8226 leukemia; 40.7% with OVCAR-8 ovarian. Moreover, the growth in the assay on OVCAR-5 ovarian was 76.8%; with OVCAR-4 ovarian, 73.7%; with SK-OV-3 ovarian, 68.6%; in the assay on IGROV1 ovarian it was 47.8%; in the assay with OVCAR-3 ovarian it was 22.9%; in the assay with HS 578T breast it was 20.4%. In addition, in the assay with NCI/ADR-RES ovarian, the growth was 13.3%.
Regarding `O=C(N/N=C/c1ccc(Cl)cc1)c1ccc(C(F)(F)F)nc1Nc1cccc(C(F)(F)F)c1`, the growth in the assay on SK-MEL-2 melanoma is 25.8%; in the assay with EKVX NSCLC, 17.7%; in the assay with SN12C renal, 4.9% (active); with UO-31 renal it was 10%; in the assay on TK-10 renal it was 26.6%; in the assay with ACHN renal it was 13%. Moreover, the growth was -5.88% (active) in the assay on CAKI-1 renal; 12.6% in the assay with A498 renal; 33.9% in the assay on CCRF-CEM leukemia; 2.2% (active) with MOLT-4 leukemia; 3.59% (active) in the assay with RPMI-8226 leukemia; 24% with OVCAR-8 ovarian. The growth is 28% in the assay with OVCAR-5 ovarian; 18.6% in the assay on OVCAR-4 ovarian; 23.8% with SK-OV-3 ovarian; 21.1% with IGROV1 ovarian; -45.2% (active) with OVCAR-3 ovarian; 4.32% (active) in the assay on HS 578T breast. For the same molecule, the growth in the assay on NCI/ADR-RES ovarian was -36.2% (active).
As for `CCOC(=O)Nc1ccc(C(=O)/C=C/c2ccccc2)cc1`, the growth is 105% in the assay with SK-MEL-2 melanoma; 105% in the assay with EKVX NSCLC; 87% in the assay with SN12C renal; 51.9% in the assay with UO-31 renal; 103% with TK-10 renal; 102% in the assay on ACHN renal. Moreover, the growth is 105% with CAKI-1 renal; 92.1% with A498 renal; 91.6% in the assay on CCRF-CEM leukemia; 78.8% in the assay with MOLT-4 leukemia; 18.9% in the assay with RPMI-8226 leukemia; 92.3% with OVCAR-8 ovarian. Further, the growth with OVCAR-5 ovarian is 102%; in the assay on OVCAR-4 ovarian, 103%; in the assay with SK-OV-3 ovarian, 110%; with IGROV1 ovarian, -22.8% (active); in the assay on OVCAR-3 ovarian, 86.8%; in the assay on HS 578T breast, 93.6%. Moreover, the growth in the assay with NCI/ADR-RES ovarian is 89%.
For the molecule `COc1cc(CCC[P+](c2ccccc2)(c2ccccc2)c2ccccc2)c(OC)c2c1OCO2`, the growth is -13.1% (active) with SK-MEL-2 melanoma; 25.4% in the assay with EKVX NSCLC; 29.6% in the assay with SN12C renal; 93.9% in the assay with UO-31 renal; 12.1% in the assay with TK-10 renal; 94.1% in the assay on ACHN renal. Besides, the growth with CAKI-1 renal was 75.8%; in the assay with A498 renal, 41.5%; in the assay on CCRF-CEM leukemia, 37.8%; in the assay on MOLT-4 leukemia it was 44.4%; with RPMI-8226 leukemia, 10.4%; with OVCAR-8 ovarian, 9.83% (active). The growth was 64.6% in the assay on OVCAR-5 ovarian; 11.1% with OVCAR-4 ovarian; 27.2% with SK-OV-3 ovarian; 32.5% in the assay on IGROV1 ovarian; 5% (active) in the assay on OVCAR-3 ovarian; 38.4% with HS 578T breast. Moreover, the growth in the assay on NCI/ADR-RES ovarian was 98.5%.
